From PubChem BioAssay (EPA / NIEHS)
Records with an inconclusive call do not appear. Calls of active or inactive are those of the source. Rule for the calls, unless noted: active = hit-call score of the fitted dose curve at least 0.9, where 1 is the maximum; inactive = score below 0.9.

Key:
[1] = CCTE_Shafer_MEA_acute_spike_number: CCTE's Neural Acute Assay for Total Number of Spikes, Shafer Lab (AID 2284008)
Outline: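 Using an adaptive detector set to 8x rms noise, spikes were counted in 40-min windows before and after compound addition (0.03-40 uM) to rat cortical networks at 37 C; the well-level change from baseline was analysed relative to DMSO.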

[2] = CCTE_Shafer_MEA_acute_firing_rate_mean: CCTE's Neural Acute Assay for Mean Firing Rate, Shafer Lab (AID 2284009);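 note: analyzed for loss of signal so actives lower firing rate relative to DMSO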
Outline: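 Rat cortical neuron cultures matured to DIV 13 or 15, equilibrated 20 min at 37 C, then recorded 40 min for baseline. Compound (0.03-40 uM) added and a further 40 min recorded; percent change in mean firing rate calculated per well.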

[3] = CCTE_Shafer_MEA_acute_burst_number: CCTE's Neural Acute Assay for Single-Electrode Bursts, Shafer Lab (AID 2284013)
Outline: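 Percent change in single-electrode burst number per well, from 40-min recordings taken before and after adding compound (0.03-40 uM) to primary rat cortical neurons on MEA plates at DIV 13 or 15, 37 C.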

[4] = CCTE_Harrill_HTTr_Viability_MCF7: CCTE's 6-hour Cell Viability Assessment for the High-Throughput Transcriptomics (HTTr) Platform, in MCF-7 cells cultured in DMEM + 10% fetal bovine serum, Harrill Lab (AID 2284010)
Outline: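 Eight-point concentration series, six-hour exposure. Propidium iodide exclusion imaged to assess membrane integrity as a cytotoxicity readout; bidirectional fitting was done with DMSO as negative control and activity baseline.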

[5] = CCTE_Harrill_HTTr_Apoptosis_MCF7: CCTE's 6-hour Apoptosis Assessment for the High-Throughput Transcriptomics (HTTr) Platform, in MCF-7 cells cultured in DMEM + 10% fetal bovine serum, Harrill Lab (AID 2284011)
Outline: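 Apoptosis in MCF-7 cells grown in DMEM with 10% fetal bovine serum was scored after a six hour exposure by high content imaging of caspase-3/7 activation (CellEvent Caspase 3/7 Green), with DMSO serving as negative control and baseline.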

[6] = CCTE_Harrill_HTTr_CellCount_MCF7: CCTE's Cell Proliferation Assessment for the High-Throughput Transcriptomics (HTTr) Platform, Harrill Lab (AID 2284012; active = hit-call score of the fitted dose curve at least 0.9, where 1 is the maximum;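 note: count of Hoechst-stained nuclei per well by high-content imaging in MCF-7 cells; cells exposed to compound for six hours; intended direction is loss of nuclei count meaning fewer cells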)
Outline: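 For this full-screen endpoint, MCF-7 cultures received eight compound dilutions for six hours. Well nuclei counts from Hoechst imaging were analyzed relative to DMSO.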

## CC(C)(C)c1cc(O)ccc1O
[1]
  outcome: inactive
[2]
  outcome: inactive
[3]
  outcome: inactive

## CCCCCCCCC(=O)NCc1ccc(O)c(OC)c1
[4]
  outcome: inactive

## COc1ccc(C=O)cc1OC
[4]
  outcome: inactive

## COc1ccc(C(O)(c2cncnc2)C2CC2)cc1 (configuration not stated)
[4]
  outcome: inactive

## Cc1cc(Cl)ccc1O[C@H](C)C(=O)O
[4]
  outcome: inactive

## CCc1ccccc1C
[4]
  outcome: inactive
[5]
  outcome: inactive

## COC[C@H](C)N(C(=O)CCl)c1c(C)csc1C
[4]
  outcome: inactive
[5]
  outcome: inactive

## Fc1ccc(C2(Cn3cncn3)OC2c2ccccc2Cl)cc1 (configuration not stated)
[4]
  outcome: inactive
[5]
  outcome: inactive

## CNC
[4]
  outcome: inactive

## COP(=O)(OC)OC
[4]
  outcome: inactive

## O=C1CCCN1
[4]
  outcome: inactive
[5]
  outcome: inactive

## CC(=O)OC(c1ccccc1)C(Cl)(Cl)Cl (configuration not stated)
[1]
  outcome: inactive
[2]
  outcome: inactive
[4]
  outcome: inactive
[3]
  outcome: inactive

## C=C(C)C#N
[4]
  outcome: inactive
[5]
  outcome: inactive

## CN(C)P(=O)(N(C)C)N(C)C
[4]
  outcome: inactive

## NC(=O)CF
[4]
  outcome: inactive
[5]
  outcome: inactive
[6]
  outcome: inactive

## ClC1=C(Cl)[C@]2(Cl)[C@H]3[C@H]([C@H]4C=C[C@H]3C4)[C@@]1(Cl)C2(Cl)Cl
[4]
  outcome: inactive
[5]
  outcome: inactive
[6]
  outcome: inactive

## CC(Br)C(=O)O (configuration not stated)
[4]
  outcome: inactive
[6]
  outcome: inactive

## O=Cc1cccc(Oc2ccccc2)c1
[4]
  outcome: inactive
[5]
  outcome: inactive

## BrCCBr
[4]
  outcome: inactive
[5]
  outcome: inactive

## CC1(C)Cc2cccc(O)c2O1
[4]
  outcome: inactive
[6]
  outcome: inactive

## CC(=O)c1cc(C(C)(C)C)cc2c1CCC2(C)C
[4]
  outcome: inactive
[5]
  outcome: inactive

## O=S(=O)(c1ccc(Cl)cc1)c1ccc(Cl)cc1
[4]
  outcome: inactive
[5]
  outcome: inactive

## Oc1ccc(-c2ccccc2)cc1
[4]
  outcome: inactive
[6]
  outcome: inactive

## Nc1cccc2ccccc12
[4]
  AC50: 37.4 µM (active)
[5]
  outcome: inactive
[6]
  outcome: inactive
